# Screen size: about 130,000 compounds; about 2,500 (1.9%) were called active. The list comes from a sample in which actives are over-represented; it also holds similar structures and randomly drawn compounds. Values without a mark were called inactive.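 How the source made its calls: active means signal ratio slope over the read window, or its plate-corrected B-score, at least 3 SD from the plate mean, either direction; inactive means the rest.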
# Molecular target: ATP-sensitive inward rectifier potassium channel 1 (Homo sapiens) (UniProt P48048)
# Assay: ROMK potassium channel modulators, primary screen, cell-based, thallium flux, MLSMR library (AID 1918);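 further: B-score of the F/F0 ratio slope over 7 to 12 s after thallium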
# Details: Tet-inducible ROMK, thallium flux fluorescence; at 10 µM; actives lie on both sides
# Sequence of ATP-sensitive inward rectifier potassium channel 1 (Homo sapiens) (P48048 whole entry, looked up): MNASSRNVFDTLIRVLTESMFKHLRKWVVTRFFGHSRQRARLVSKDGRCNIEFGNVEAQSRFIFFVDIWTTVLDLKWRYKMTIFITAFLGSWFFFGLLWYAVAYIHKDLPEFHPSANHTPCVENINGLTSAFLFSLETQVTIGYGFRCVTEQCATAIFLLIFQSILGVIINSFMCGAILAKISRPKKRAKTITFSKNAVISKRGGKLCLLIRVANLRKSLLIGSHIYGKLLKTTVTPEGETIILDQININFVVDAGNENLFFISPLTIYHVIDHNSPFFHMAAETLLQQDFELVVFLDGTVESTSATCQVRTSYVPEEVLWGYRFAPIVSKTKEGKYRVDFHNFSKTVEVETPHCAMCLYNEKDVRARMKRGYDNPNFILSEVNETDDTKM
row,SMILES,B-score
1,CCCN(CC(=O)Nc1ccc(C(N)=O)cc1)CC(=O)Nc1ccccc1C,2.09
2,Cc1cs/c(=N\N=C\c2ccc(O)cc2)n1Cc1ccco1,-2.07
3,COC(=O)Cn1cc(/C=C/[N+](=O)[O-])c2ccccc21,-8.61 (active)
4,COc1ccccc1CC(NC(C)=O)C(=O)NC1CCN(C(=O)Nc2ccccc2Cl)CC1 (stereo unspecified),-0.0342
5,CCN1CCC2(CCN(Cc3cn[nH]c3-c3ccc(OC)c(F)c3)C2)C1 (stereo unspecified),0.101
6,O=C(Nc1ccc(N2C(=O)c3cccc4cccc(c34)C2=O)cc1)c1ccc(N2CCCCC2)c([N+](=O)[O-])c1,-0.618
7,CCCOc1ccccc1C(=O)NCCCC(=O)O,0.945
8,C/C(Cc1ccccc1)=N\NC(=O)CNC(=O)c1ccccc1Cl,0.223
9,CCOc1cc(/C=C(/C#N)c2ccc(Cl)cc2)cc(Cl)c1OCC(=O)O,1.07
10,CCC1(C)Cc2c(sc3nc4n(c(=O)c23)CCCS4)CO1 (stereo unspecified),-0.196
11,CC(=O)NC(Cc1ccc(F)c(F)c1)C(=O)NC1CCN(C(=O)c2ccc(C)cc2)CC1 (stereo unspecified),-0.484
12,Cc1[nH]c2ccccc2c1/C=C(/C#N)C(=O)NC(C)C,0.27
13,CC(=O)n1c(C=Nc2ccccc2)c(O)c2ccccc21,-1.73
14,COc1cc(-n2c(C)nc3cc(C(=O)NCc4ccco4)ccc32)cc(OC)c1OC,2.33
15,N/C(=N\OC(=O)CCc1ccccc1)c1cccnc1,0.92
16,[O-][n+]1c2c(nn1-c1ccc(Cl)c(Cl)c1)-c1nonc1CC2,-0.675
17,CC1CCN(C(=S)c2cccc(O)c2)CC1,0.17
18,NC1=NC(=O)C(Cc2cccc(Cl)c2)S1 (stereo unspecified),-2.18
19,CS(=O)(=O)c1ccc(Cl)c(NC(=O)Nc2ccccc2)c1,-8.31 (active)
20,O=C(CN1CCCCCC1)NCCN1C(=O)S/C(=C\c2ccccc2Cl)C1=O,-2.58 (active)
21,COc1cccc2c(N/N=C/c3ccco3)cc(C)nc12,-0.776

row,SMILES,B-score
1,O=C(CSc1nnnn1-c1ccc(O)cc1)N1N=C(c2ccc3ccccc3c2)CC1c1ccccc1 (stereo unspecified),0.13
2,C/C(=N/NC(=O)CSc1ccccn1)c1ccc([N+](=O)[O-])cc1,-0.494
3,Cc1ccccc1N1CCN(CCCOc2ccc3c(C)cc(=O)oc3c2)CC1,-4.08 (active)
4,CCOC(=O)NC(=O)/C(C#N)=C\c1ccccc1,-1.48
5,COc1ccc(C(=O)NC2CCN(C(=S)Nc3ccccc3)CC2)cc1,0.59
6,CS(=O)(=O)N(Cc1ccccc1Cl)c1ccc(C(=O)NCc2cccnc2)cc1,-0.455
7,COc1ccc(CCNC(=O)CCCCn2c(=O)[nH]c3ccccc3c2=O)cc1OC,0.342
8,O=c1cc(-c2ccccc2)[nH]c2cc(F)ccc12,4.56 (active)
9,CC(C)OC(=O)C(C#N)c1nc2ccccc2nc1N1CCN(Cc2ccc3c(c2)OCO3)CC1 (stereo unspecified),-0.0869
10,Cc1ccc(N(C(=O)c2ccc(S(=O)(=O)N(C)C)cc2)C2C=CS(=O)(=O)C2)cc1 (stereo unspecified),-0.406
11,COc1ccccc1NC(=O)C[n+]1ccccc1,-0.558
12,COC(=O)COc1cccc2c(=O)n(CC(=O)NCc3ccccc3)ccc12,2.99 (active)
13,COc1ccc(CC(=O)N[C@@H](CCSC)c2nc3ccccc3[nH]2)cc1,-1.58
14,S=C(NCc1ccco1)Nc1ccc2c(c1)OCCO2,0.904
15,CCN(CC)CC1(O)CCN(C(=O)c2ccc(Cl)c(Cl)c2)CC1,0.898
16,CN(C)CCCN(Cc1cc2cc3c(cc2[nH]c1=O)OCCO3)C(=O)NC1CCCCC1,0.033
17,Cc1ccc(NC(=O)C(=O)NCC2CCN(C(=O)c3cccc([N+](=O)[O-])c3)CC2)cc1,0.475
18,COc1ccc2[nH]c(=O)c(CN(Cc3nnnn3CCc3ccccc3)CC3CCCO3)cc2c1 (stereo unspecified),-1.17
19,Cc1cc(C)cc(NC(=O)COC(=O)c2cc(C)oc2C)c1,0.675
20,O=C(c1ccncc1)N1CCN(c2ccc3ccccc3n2)CC1,-0.138
21,CCn1c(=N)c(C(=O)NCCCOC)cc2c(=O)n3cccc(C)c3nc21,-1.26

row,SMILES,B-score
1,C=CCn1c(COc2ccc(F)cc2)nnc1SCC(=O)Nc1cccc(S(N)(=O)=O)c1,0.118
2,CCc1ccc(-n2c(=S)sc3c(=O)n(-c4ccccc4OC)c(=S)[nH]c32)cc1,0.222
3,Cc1ccccc1CCN(CC(=O)NC1CCCCC1)C(=O)c1csnn1,-3.14 (active)
4,COc1ccc(N2CCN(C(=O)COc3ccc4c(C)cc(=O)oc4c3)CC2)cc1,-0.589
5,COc1ccc(C(=O)NC2CCN(C(=S)NCCc3ccccc3)CC2)cc1,-0.464
6,CCc1nnc(NC(=O)Cc2cccs2)s1,0.627
7,c1ccc2c(c1)CSc1sccc1C2=C1CCNCC1,-2.98 (active)
8,CN(C)c1ccc2c(=O)[nH][nH]c(=O)c2c1,0.291
9,CCc1ccc(C(=O)OCC(=O)Nc2cccc(S(=O)(=O)NC3=NCCCCC3)c2)cc1,-1.41
10,CC1=C/C(=N\S(=O)(=O)c2ccccc2)C(C(C)C)=CC1=O,-2.34
11,Cc1cccc(N2CCN(C(c3ccc(N(C)C)cc3)c3nnnn3C(C)(C)C)CC2)c1C (stereo unspecified),-2.94 (active)
12,Cc1cc(/C=C2/NC(=O)NC2=O)c(C)n1-c1cccnc1,0.0128
13,Cc1cc(-c2csc(N)n2)c(C)n1Cc1ccccc1,-1.12
14,CCSc1sc(CC)cc1C=O,4.04 (active)
15,O=S(=O)(Nc1ncccn1)c1ccc(NS(=O)(=O)c2cccc(Cl)c2Cl)cc1,0.305
16,COc1ccc(C(CCNCc2ccccc2F)c2ccc(F)cc2)cc1 (stereo unspecified),-2.56 (active)
17,CCc1cccc2c(=O)c(C(=O)NCCCOC)c[nH]c12,0.0144
18,Cc1nc(COc2cccc(Cl)c2)sc1C(=O)/C=C/N(C)C,-0.0177
19,CSc1cc(C)[nH]c(=O)n1,0.14

# From PubChem BioAssay AID1918 (Vanderbilt High Throughput Screening Facility, 2009)
